# Data taken from PubChem BioAssay (NCATS).
# Inconclusive results are not listed. Where a call stands in place of a potency, no number is given. A number with no mark means an inactive call. Active and inactive are the calls of the source. Calls come from the whole dose curve; as a rule, active = well fitted curve in the direction sought with a large enough effect; inconclusive = small, poorly fitted or top-dose-only effect, or another doubt; inactive = no such curve, though single readings can be large; an effect the other way counts as inactive or inconclusive.
# Columns and labels:
# [1] = Quantitative High-Throughput drug screen in 47 multiple myeloma cell lines against the NCATS MIPE library collection: MOLP8_DSMZ cell viability assay (AID 1918977); note: nearly all actives have a fitted effect of over 45% in size
# Outline: (§1)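 Plated at 500 cells per well, myeloma lines received MIPE 4.0 compounds by pin tool. Following 48 h culture at 37 °C, CellTiter-Glo luminescence gave viability relative to DMSO and media-only controls.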
# [2] = Quantitative High-Throughput drug screen in 47 multiple myeloma cell lines against the NCATS MIPE library collection: OCIMY1_PLB cell viability assay (AID 1918979); note: series mostly up to about 46 µM; nearly all actives have a fitted effect of over 35% in size
# Outline: as §1
# [3] = Quantitative High-Throughput drug screen in 47 multiple myeloma cell lines against the NCATS MIPE library collection: MM1R_ATCC cell viability assay (AID 1918981); note: nearly all actives have a fitted effect of over 35% in size; note: potency is the fitted concentration of half-maximal effect
# Outline: as §1
# [4] = Quantitative High-Throughput drug screen in 47 multiple myeloma cell lines against the NCATS MIPE library collection: LP1_DSMZ cell viability assay (AID 1918982); note: nearly all actives have a fitted effect of over 35% in size; note: potency is the fitted concentration of half-maximal effect
# Outline: as §1
# [5] = Quantitative High-Throughput drug screen in 47 multiple myeloma cell lines against the NCATS MIPE library collection: KMS28PE_JCRB cell viability assay (AID 1918983); note: nearly all actives have a fitted effect of over 35% in size; note: potency is the fitted concentration of half-maximal effect
# Outline: as §1
# [6] = Quantitative High-Throughput drug screen in 47 multiple myeloma cell lines against the NCATS MIPE library collection: L363_DSMZ cell viability assay (AID 1918984); note: nearly all actives have a fitted effect of over 40% in size; note: potency is the fitted concentration of half-maximal effect
# Outline: as §1
# [7] = Quantitative High-Throughput drug screen in 47 multiple myeloma cell lines against the NCATS MIPE library collection: OPM1_PLB cell viability assay (AID 1918989); note: nearly all actives have a fitted effect of over 40% in size; note: potency is the fitted concentration of half-maximal effect
# Outline: as §1
# [8] = Quantitative High-Throughput drug screen in 47 multiple myeloma cell lines against the NCATS MIPE library collection: U266_ATCC cell viability assay (AID 1919864); note: nearly all actives have a fitted effect of over 35% in size; note: potency is the fitted concentration of half-maximal effect
# Outline: as §1
# [9] = Quantitative High-Throughput drug screen in 47 multiple myeloma cell lines against the NCATS MIPE library collection: XG6_PLB cell viability assay (AID 1919865); note: nearly all actives have a fitted effect of over 40% in size; note: potency is the fitted concentration of half-maximal effect
# Outline: as §1
# [10] = Quantitative High-Throughput drug screen in 47 multiple myeloma cell lines against the NCATS MIPE library collection: XG1_PLB cell viability assay (AID 1919866); note: nearly all actives have a fitted effect of over 35% in size; note: potency is the fitted concentration of half-maximal effect
# Outline: as §1
# [11] = Quantitative High-Throughput drug screen in 47 multiple myeloma cell lines against the NCATS MIPE library collection: VP6_DJ cell viability assay (AID 1919867); note: nearly all actives have a fitted effect of over 40% in size; note: potency is the fitted concentration of half-maximal effect
# Outline: as §1
# [12] = Quantitative High-Throughput drug screen in 47 multiple myeloma cell lines against the NCATS MIPE library collection: NCIH929_DSMZ cell viability assay (AID 1918978); note: nearly all actives have a fitted effect of over 35% in size
# Outline: as §1
# [13] = Quantitative High-Throughput drug screen in 47 multiple myeloma cell lines against the NCATS MIPE library collection: SKMM1_PLB cell viability assay (AID 1919863); details: SKMM1 myeloma viability, CellTiter-Glo ATP, 48 h; viability: hits give low values; note: nearly all actives have a fitted effect of over 35% in size; note: potency is the fitted concentration of half-maximal effect; for viability: series mostly up to about 46 µM
# Outline: as §1
# [14] = Quantitative High-Throughput drug screen in 47 multiple myeloma cell lines against the NCATS MIPE library collection: KMS34_JCRB cell viability assay (AID 1918985); note: nearly all actives have a fitted effect of over 40% in size; note: potency is the fitted concentration of half-maximal effect
# Outline: as §1
# [15] = Quantitative High-Throughput drug screen in 47 multiple myeloma cell lines against the NCATS MIPE library collection: OCIMY5_PLB cell viability assay (AID 1918988); note: nearly all actives have a fitted effect of over 65% in size; note: potency is the fitted concentration of half-maximal effect
# Outline: as §1
# [16] = Quantitative High-Throughput drug screen in 47 multiple myeloma cell lines against the NCATS MIPE library collection: MM1S_ATCC cell viability assay (AID 1918980); note: nearly all actives have a fitted effect of over 45% in size; note: potency is the fitted concentration of half-maximal effect
# Outline: as §1
# [17] = Quantitative High-Throughput drug screen in 47 multiple myeloma cell lines against the NCATS MIPE library collection: MMM1_PLB cell viability assay (AID 1918976); note: nearly all actives have a fitted effect of over 35% in size; note: potency is the fitted concentration of half-maximal effect
# Outline: as §1
smiles,measurement,setting,value
O=NN(CCCl)C(=O)NC1CCCCC1,Potency,[1],inactive
same,Potency,[2],inactive
same,Potency,[3],inactive
same,Potency,[4],inactive
same,Potency,[5],inactive
same,Potency,[6],inactive
same,Potency,[7],inactive
same,Potency,[8],inactive
same,Potency,[9],inactive
same,Potency,[10],inactive
same,Potency,[11],inactive
COc1cc(NS(=O)(=O)c2ccc(N)cc2)nc(OC)n1,Potency,[1],inactive
same,Potency,[12],inactive
same,Potency,[2],inactive
same,Potency,[3],inactive
same,Potency,[4],inactive
same,Potency,[6],inactive
same,Potency,[7],inactive
same,viability,[13],133%
same,Potency,[8],inactive
same,Potency,[9],inactive
same,Potency,[10],inactive
CCc1cc(C(N)=S)ccn1,Potency,[1],inactive
same,Potency,[2],inactive
same,Potency,[4],inactive
same,Potency,[5],inactive
same,Potency,[6],inactive
same,Potency,[14],inactive
same,Potency,[7],inactive
same,Potency,[9],inactive
same,Potency,[10],inactive
CCN(C)C(=O)Oc1cccc([C@H](C)N(C)C)c1,Potency,[1],inactive
same,Potency,[2],inactive
same,Potency,[14],inactive
same,Potency,[15],inactive
same,Potency,[7],inactive
same,Potency,[10],inactive
Cc1ncc([N+](=O)[O-])n1CCO,Potency,[1],inactive
same,Potency,[12],inactive
same,Potency,[2],inactive
same,Potency,[3],inactive
same,Potency,[4],inactive
same,Potency,[5],inactive
same,Potency,[15],inactive
same,Potency,[7],inactive
same,Potency,[9],inactive
same,Potency,[10],inactive
same,Potency,[11],inactive
CC(C)OC(=O)OCOP(=O)(CO[C@H](C)Cn1cnc2c(N)ncnc21)OCOC(=O)OC(C)C,Potency,[16],23.5 µM (active)
same,Potency,[3],11.8 µM (active)
same,Potency,[4],inactive
same,Potency,[15],3.72 µM (active)
same,Potency,[7],inactive
same,Potency,[8],16.6 µM (active)
O=P(O)(O)C(O)(Cc1cccnc1)P(=O)(O)O,Potency,[12],inactive
same,Potency,[2],inactive
same,Potency,[4],inactive
same,Potency,[5],inactive
same,Potency,[6],inactive
same,Potency,[15],inactive
same,Potency,[7],inactive
same,Potency,[9],inactive
same,Potency,[10],inactive
same,Potency,[11],inactive
Cc1cccc(N(C)C(=S)Oc2ccc3ccccc3c2)c1,Potency,[2],inactive
same,Potency,[3],inactive
same,Potency,[5],inactive
same,Potency,[14],inactive
same,Potency,[7],inactive
same,viability,[13],112%
same,Potency,[8],20.9 µM (active)
same,Potency,[9],inactive
C[C@@H]1CN(c2c(F)c(N)c3c(=O)c(C(=O)O)cn(C4CC4)c3c2F)C[C@H](C)N1,Potency,[1],inactive
same,Potency,[12],inactive
same,Potency,[16],inactive
same,Potency,[4],inactive
same,Potency,[5],inactive
same,Potency,[6],inactive
same,Potency,[14],inactive
same,Potency,[7],inactive
same,viability,[13],160%
same,Potency,[9],inactive
same,Potency,[10],inactive
CN1CCN(c2c(F)cc3c(=O)c(C(=O)O)cn4c3c2OCN4C)CC1,Potency,[1],inactive
same,Potency,[12],inactive
same,Potency,[2],inactive
same,Potency,[16],inactive
same,Potency,[3],inactive
same,Potency,[4],inactive
same,Potency,[5],inactive
same,Potency,[6],inactive
same,Potency,[14],inactive
same,Potency,[15],inactive
same,Potency,[7],inactive
same,Potency,[8],inactive
same,Potency,[10],inactive
CC1(C)[C@H](C(=O)O)N2C(=O)C[C@H]2S1(=O)=O,Potency,[3],inactive
same,Potency,[4],0.0012 µM (active)
same,Potency,[6],inactive
same,Potency,[7],inactive
same,viability,[13],120%
same,Potency,[9],inactive
same,Potency,[11],inactive
CC1=NN(c2ccccc2)C(=O)C1,Potency,[1],inactive
same,Potency,[2],inactive
same,Potency,[16],inactive
same,Potency,[3],inactive
same,Potency,[7],inactive
same,Potency,[9],7.43 µM (active)
CC(=O)[C@H]1CC[C@H]2[C@@H]3CCC4=CC(=O)CC[C@]4(C)[C@H]3CC[C@]12C,Potency,[5],inactive
same,Potency,[7],8.33 µM (active)
same,Potency,[11],7.43 µM (active)
NC(N)=NC(N)=NCCc1ccccc1,Potency,[17],5.26 µM (active)
same,Potency,[3],16.6 µM (active)
same,Potency,[6],14.8 µM (active)
same,Potency,[15],13.2 µM (active)
same,Potency,[7],20.9 µM (active)
same,Potency,[10],7.43 µM (active)
same,Potency,[11],10.5 µM (active)
Cc1oc(=O)oc1CN1CCN(c2cc3c(cc2F)c(=O)c(C(=O)O)c2n3C(C)S2)CC1 (stereo not drawn),Potency,[2],inactive
same,Potency,[3],inactive
same,Potency,[7],inactive
same,Potency,[8],inactive
same,Potency,[11],inactive
CC(C)Cn1cnc2c(N)nc3ccccc3c21,Potency,[17],16.6 µM (active)
same,Potency,[2],inactive
same,Potency,[4],inactive
same,Potency,[5],23.5 µM (active)
same,Potency,[6],4.18 µM (active)
same,Potency,[15],16.6 µM (active)
same,Potency,[13],14.8 µM (active)
same,Potency,[8],20.9 µM (active)
same,Potency,[11],inactive
S=P(N1CC1)(N1CC1)N1CC1,Potency,[2],inactive
same,Potency,[3],18.7 µM (active)
same,Potency,[4],inactive
same,Potency,[5],inactive
same,Potency,[14],0.0012 µM (active)
same,Potency,[15],inactive
same,Potency,[7],inactive
same,viability,[13],142%
same,Potency,[9],23.5 µM (active)
CC[C@H](C)C(=O)O[C@H]1C[C@@H](C)C=C2C=C[C@H](C)[C@H](CC[C@@H]3C[C@@H](O)CC(=O)O3)[C@H]21,Potency,[17],14.8 µM (active)
same,Potency,[2],inactive
same,Potency,[16],16.6 µM (active)
same,Potency,[3],16.6 µM (active)
same,Potency,[4],20.9 µM (active)
same,Potency,[6],inactive
same,Potency,[15],16.6 µM (active)
same,Potency,[7],11.8 µM (active)
CCN(CC)CC#CCOC(=O)C(O)(c1ccccc1)C1CCCCC1 (stereo not drawn),Potency,[1],inactive
same,Potency,[12],inactive
same,Potency,[2],inactive
same,Potency,[3],inactive
same,Potency,[9],inactive
same,Potency,[10],inactive
CC(C)OC(=O)C(C(=O)OC(C)C)=C1SC=CS1,Potency,[2],inactive
same,Potency,[6],inactive
same,Potency,[9],inactive
same,Potency,[10],inactive
same,Potency,[11],inactive
CCOc1cc(N)c(Cl)cc1C(=O)NCC1CN(Cc2ccc(F)cc2)CCO1 (stereo not drawn),Potency,[1],inactive
same,Potency,[2],inactive
same,Potency,[3],inactive
same,Potency,[4],inactive
same,Potency,[5],inactive
same,Potency,[15],inactive
same,viability,[13],114%
same,Potency,[8],inactive
same,Potency,[9],inactive
same,Potency,[10],inactive
CC(C(=O)O)c1ccc2c(c1)CC(=O)c1ccccc1S2 (stereo not drawn),Potency,[1],inactive
same,Potency,[12],inactive
same,Potency,[2],inactive
same,Potency,[16],2.96 µM (active)
same,Potency,[4],inactive
same,Potency,[7],inactive
CCC(C)(C)c1ccc(CC(C)CN2C[C@@H](C)O[C@@H](C)C2)cc1 (stereo partly drawn),Potency,[12],inactive
same,Potency,[11],16.6 µM (active)
COC(c1ccccc1)(c1ccccc1)[C@H](Oc1nc(C)cc(C)n1)C(=O)O,Potency,[12],inactive
same,Potency,[2],inactive
same,Potency,[3],inactive
same,Potency,[5],inactive
same,Potency,[14],inactive
same,Potency,[7],inactive
same,Potency,[8],inactive
same,Potency,[9],inactive
same,Potency,[10],inactive
COc1cc([C@@H]2c3cc4c(cc3[C@H](O)[C@H]3COC(=O)[C@H]23)OCO4)cc(OC)c1OC,Potency,[17],inactive
same,Potency,[2],inactive
same,Potency,[4],inactive
same,Potency,[6],inactive
same,Potency,[14],inactive
same,Potency,[7],inactive
same,viability,[13],65.8%
same,Potency,[8],inactive
same,Potency,[9],inactive
same,Potency,[10],inactive
